To fix the notation:
B1: ENSMUSG00000061578.598|Ksr2 (ssRNA)
RNA: GGGAGUUCUACAGUCCGACGAUCGCUUCGAUAUCCGCAUGCUAUAAAAUAUGAUUCAGGCAAAUUCAAUGCAACUCAAAAUUUCCACCAAUCCCAUAUUGUCCCUAGCAAUGACAAAAUUAUUUGCAAGACAGACCCUGUGACCUGUAGAGGCAAAAUAUAUGGUGGCUUGCCUGGCUGGCCUGUGAUAUAGUGGACUGUCUUAGUGAUCGGACUUCAGGGAGCAACCUAUAGGAAAUGCAAAGGCUUAGAGGGGACGGACAGCUCCCUGACCCUGGAUGGCCAGGAAUGGUGCUAGCUAGGGCUCUUGCGGUCGCACUAGUGUGGAAUUCUCGGGUGUCAAGG
B2: ENSMUSG00000031028.646|Tub (ssRNA)
RNA: GGGAGUUCUACAGUCCGACGAUCGCUUCGAUAUCCGCAUGCUACCCCACUGAGGUCCAGGUAGAGCAGAUGAGGCUGAAAUGUAGAGUGUUCUAUAGAGCAUCUCAGUAGCAUAGAAGGAGAAGCCCAGCUCCAACCUCCUGGACCCCAUACUGGUGACCAGCUUGGUGAGGACAGGCAAAAUUUCUCUAGCUGAGAGCACACUUAGCCAGUUUUCACGCCUAGAACAUAUAUGUCGAUUUGCACAUGAUUGUCUUUUCCUAUUUUGGAGUGGUCAGACAUUUUAUUUUUGUUCAAAAUUAUCCUCUUGCGGUCGCACUAGUGUGGAAUUCUCGGGUGUCAAGG
B3: ENSMUSG00000031028.671|Tub (ssRNA)
RNA: GGGAGUUCUACAGUCCGACGAUCGCUUCGAUAUCCGCAUGCUAGAGAGCACACUUAGCCAGUUUUCACGCCUAGAACAUAUAUGUCGAUUUGCACAUGAUUGUCUUUUCCUAUUUUGGAGUGGUCAGACAUUUUAUUUUUGUUCAAAAUUAUCUGGAGUUUUAGACAAACUUGCAAAACUGUGCUUUUAUUAAGUGACUUUUUGAAUAAACUUUUUGGUAUUCUGAAGCAAAUGUAUUUAUUUAUUGGUAUGUGCAAUGACAAACUUGGUAUUUUCCCAUAAUGACAUUAUGUAUGUUGUAGACUCUUGCGGUCGCACUAGUGUGGAAUUCUCGGGUGUCAAGG
B4: ENSMUSG00000029636.275|Wasf3|21:26 (ssRNA)
RNA: GGGAGUUCUACAGUCCGACGAUCGCUUCGAUAUCCGCAUGCUAUCCCUACGCCCUGCUUUGGCCACACACUGAGUGCUCUGUGCUGCGCCAUGGCCAUCCUGGAGCCUGCGCACACGUGGCCGCUGCUGUGACUCGCUGUCCUUGGUAAUUGGUGAGAGGCUUUUUCUUUCUUUCUCAGUUCUGCUUUUCCACACUGAGACCCACCAUGUUGACAUCAUCCUCGCGACGUUGACAUUUGAGCCUUUUGUUCUGUCUCCCAUGUGCCCUGUAGAACCCAGCACUCAUGUUUGGCAAAACUUUUUCUCUUGCGGUCGCACUAGUGUGGAAUUCUCGGGUGUCAAGG
B5: ENSMUSG00000061578.898|Ksr2 (ssRNA)
RNA: GGGAGUUCUACAGUCCGACGAUCGCUUCGAUAUCCGCAUGCUAGACACUACCCAAACCCUAGCACUCUCCCAGUGACUCUCCUAUGAGUACAUAUGCCAUCCUGCUUCCUUUGUGGCAAAACCCUGGGUCACCCAGAGACAGAUUUCCCAGAAUCCCUGGGCCACUUCUCAAUUCUACCCAUGACAGACAUGUCCCAUCCAUGAGCCCAGAUAGUCAAAGACUUCAGCACAAGGGUGUUUAGAGUAGGCAGUGUGGAAGUAUCAAUAAGGUUAUUGAGAUGAGGAUUUAGAAAGAUCCAUGUACUCUUGCGGUCGCACUAGUGUGGAAUUCUCGGGUGUCAAGG
B6: ENSMUSG00000042529.46|Kcnj12|142:149 (ssRNA)
RNA: GGGAGUUCUACAGUCCGACGAUCGCUUCGAUAUCCGCAUGCUAGGCCAAAAUGACUGGCUCACGGCCUCGGAGGCUGAUGUAUACCCAUGGGCAAGGAGGUGACUUCUUGGGGUAGGGUUGCUCAGGAGUUAGGGACUCUGCUGGAGGCCUUAGGUGCAGGUCCCAGCCCCGGUGGGAGGAGGCACACAUACUACACUUCAUUGGUUUUUAACUUGGGCAAGACUGUUUACAAACAAAAACAAACAAACAAACAAUCAAAAAAAAAACCCACCCCACAAAACACAAGAAAACAUUAACAGGUGCUCUUGCGGUCGCACUAGUGUGGAAUUCUCGGGUGUCAAGG
B7: ENSMUSG00000031028.261|Tub (ssRNA)
RNA: GGGAGUUCUACAGUCCGACGAUCGCUUCGAUAUCCGCAUGCUACCAGAGGGAAGCAAAGAGCAUUUAGACAUUGCUUUUUGCUUUGAAAUAGAUAUGUUUGGAAACGCUAAGUAGAAGUUUAAAAAGUAGAGUCAUGUAGAGUCAUGCUUUGAAUAUGUGGGUCAUGCUUUAGAUAUGAAGAGGCUAUGCAGGUAAGGAGGCUGGAUUGAUGUAAAUGGAAGUAGUACUUUAAGAAAGCUCUAGAUUUCCCAGGUUGGACACUCGACGAAAGGCACACCUGCUGCAGCAGGUUCUGACACACCCUCUUGCGGUCGCACUAGUGUGGAAUUCUCGGGUGUCAAGG
B8: ENSMUSG00000043670.150|Diras1|4:8;157:162;227:231 (ssRNA)
RNA: GGGAGUUCUACAGUCCGACGAUCGCUUCGAUAUCCGCAUGCUAGGACACACGAGUGGCUGCCUGGACACUGCCCACCUGGACACCAGCCUUCUGCUGAGAUAGAGACCUUGGCACAGUGGCACCUCGACAGCCACCCCGACUGGGGGUUUGGGGUGCUGAGGGUGGGGUGCCCAGCUGAGAGUCUAUCAGCAAAGUCCCACACACCGGUGAUAGGACUAGUGGCUGCUGCCCUAGGGCUCUGACAGAAUCUGAGCCUCUUUGCUGGUCAACACAACUCUGGAGACUGUCCCCCAUGUCUGCCCCUCUUGCGGUCGCACUAGUGUGGAAUUCUCGGGUGUCAAGG
B9: ENSMUSG00000034801.46|Sos2 (ssRNA)
RNA: GGGAGUUCUACAGUCCGACGAUCGCUUCGAUAUCCGCAUGCUACCACCCGCCACUGUAUAGACUGCCUCUGCUGGAAAAUGCAGAAACUCCUCAAUGACCUUGGCCAUAUGUAGUCAUUGACACUGGAAUAGUAUUUGUAAAGGUUUUUAAUUUAUUCAAAAAGACAUAGUAUUUUAGUACUUUUUACAGAAAUGCUACUGAUUAAAUAAGCUCUUAAGAAUUAGUAAACUUGUUGGAUGGCAGUGGCCCACAGCUGUAAUCCCAGCACCCUGGUUGCAGGGGCAGGUGGGCUUCAGGGUUUGCUCUUGCGGUCGCACUAGUGUGGAAUUCUCGGGUGUCAAGG
B10: ENSMUSG00000043670.73|Diras1 (ssRNA)
RNA: GGGAGUUCUACAGUCCGACGAUCGCUUCGAUAUCCGCAUGCUAACACACUGGAGGUUUGAUCCCUGUGGAUCUGAAAACAGGGACCUGGCUAAGGAACUGCUCAUCCCAGUCAGGCCCAGAGAGGUUACCUUGCCUCUCCAUCUCUGUCCCUGUGUGCCCAGCCAUGCCCACUGUCCCUGUCCCUCACAUUCUAUCACUGUGACCUCUGGGGAGUGCCCAUUGACCUCAUCUUCCUUCACUAAUAUCUUAUUUCUUUCACCUGAUCCUGUCCUUUCCCCGUGACCUCUGACCUGUGGCCUUCCCUCUUGCGGUCGCACUAGUGUGGAAUUCUCGGGUGUCAAGG
B11: ENSMUSG00000004113.197|Cacna1b|112:116 (ssRNA)
RNA: GGGAGUUCUACAGUCCGACGAUCGCUUCGAUAUCCGCAUGCUACCUCUGCUCAACCAAGUGCCUGAUCUCUGGCUCUGAGCAUCGUGGAUGAGGUACGGCCUCAGGAAGCAUCGGGUGGAUUGGGUGGGAGCUGCUCAGAGCAGCACGGGGGCUACACACUUAGGGACAUUGACAGUGUCCAUCAGCAUGUCAGAGAAGCAGCUGUAGUGCCCGUGUUUCUCCCUGAGUCAUGGGUUCUGAAGAAGCCAGAGCGGCACAAUGCGUGCUUGCAUGAGGCACUUUCAGCCUUUUUAAAUCUGACUCUCUUGCGGUCGCACUAGUGUGGAAUUCUCGGGUGUCAAGG
B12: ENSMUSG00000090935.575|Synj2bp (ssRNA)
RNA: GGGAGUUCUACAGUCCGACGAUCGCUUCGAUAUCCGCAUGCUAAUUCAAAUUUUAUGUUUCUUAUAGACUGACUCAAAUAUUCCUACCACCUUAAAAUUAUAUAUGAUGCACCUACCACAUAAAUUAUAAUGUUUAAUGUUUUGAAAAUGGAUUAUAGGUAUUUUUAAGUUUUCAUAAAGUAUUUCUUAUAUUUGUCAUUGUGAAUUAUAUGUAAUUCUAAUAGACACUGUUUGCUUCAGUUGUUUUUGUUUCCUUUUCCUACAGUUUUCUGUGUGGGUGAUUUCAUUUAAUUAAUUGGACAGCUCUUGCGGUCGCACUAGUGUGGAAUUCUCGGGUGUCAAGG
B13: ENSMUSG00000028439.178|Fam219a (ssRNA)
RNA: GGGAGUUCUACAGUCCGACGAUCGCUUCGAUAUCCGCAUGCUACAUGUGUGUGCAUGUGUGUGUGCCUGUGUGUGUGCGUGUGCGUGUGUGUAUGUGUGUGCGUGUGUGUGUGUGUGUGUUGUACCCGAGUGUGUGUUGAGCCUAUCUGUCCAGGGAACCAGAUUGGUGUCCGAGAUGAGGAAAUGGCUGUGGCCUGGGAAAUCAGUGAGAGGCCGCUUGGGAAUGAGAAUGCAGUGGACUGAAAGCACAGCCUGGCCAUCUGGAACCUGGGUUCUGGUCCCAGCCUCGGCAUUCUCCCUGAGCUCUUGCGGUCGCACUAGUGUGGAAUUCUCGGGUGUCAAGG
B14: ENSMUSG00000028439.179|Fam219a (ssRNA)
RNA: GGGAGUUCUACAGUCCGACGAUCGCUUCGAUAUCCGCAUGCUAUGUGCAUGUGUGUGUGCCUGUGUGUGUGCGUGUGCGUGUGUGUAUGUGUGUGCGUGUGUGUGUGUGUGUGUUGUACCCGAGUGUGUGUUGAGCCUAUCUGUCCAGGGAACCAGAUUGGUGUCCGAGAUGAGGAAAUGGCUGUGGCCUGGGAAAUCAGUGAGAGGCCGCUUGGGAAUGAGAAUGCAGUGGACUGAAAGCACAGCCUGGCCAUCUGGAACCUGGGUUCUGGUCCCAGCCUCGGCAUUCUCCCUGAGCUCCUACUCUUGCGGUCGCACUAGUGUGGAAUUCUCGGGUGUCAAGG
B15: ENSMUSG00000028439.180|Fam219a (ssRNA)
RNA: GGGAGUUCUACAGUCCGACGAUCGCUUCGAUAUCCGCAUGCUAUGUGUGUGUGCCUGUGUGUGUGCGUGUGCGUGUGUGUAUGUGUGUGCGUGUGUGUGUGUGUGUGUUGUACCCGAGUGUGUGUUGAGCCUAUCUGUCCAGGGAACCAGAUUGGUGUCCGAGAUGAGGAAAUGGCUGUGGCCUGGGAAAUCAGUGAGAGGCCGCUUGGGAAUGAGAAUGCAGUGGACUGAAAGCACAGCCUGGCCAUCUGGAACCUGGGUUCUGGUCCCAGCCUCGGCAUUCUCCCUGAGCUCCUAAGCAAUCUCUUGCGGUCGCACUAGUGUGGAAUUCUCGGGUGUCAAGG
B16: ENSMUSG00000028439.177|Fam219a (ssRNA)
RNA: GGGAGUUCUACAGUCCGACGAUCGCUUCGAUAUCCGCAUGCUAUAUGCACAUGUGUGUGCAUGUGUGUGUGCCUGUGUGUGUGCGUGUGCGUGUGUGUAUGUGUGUGCGUGUGUGUGUGUGUGUGUUGUACCCGAGUGUGUGUUGAGCCUAUCUGUCCAGGGAACCAGAUUGGUGUCCGAGAUGAGGAAAUGGCUGUGGCCUGGGAAAUCAGUGAGAGGCCGCUUGGGAAUGAGAAUGCAGUGGACUGAAAGCACAGCCUGGCCAUCUGGAACCUGGGUUCUGGUCCCAGCCUCGGCAUUCUCCUCUUGCGGUCGCACUAGUGUGGAAUUCUCGGGUGUCAAGG

The full ranking holds about 9,900 sequences; the median of “r (bound/input frequency ratio)” is about 0.7, and the highest 2% start at about 6.5. Many of the other results were omitted from the sample, so the highest values are more common in it than they were.

Sequence of TDP-43 (Q13148 whole entry): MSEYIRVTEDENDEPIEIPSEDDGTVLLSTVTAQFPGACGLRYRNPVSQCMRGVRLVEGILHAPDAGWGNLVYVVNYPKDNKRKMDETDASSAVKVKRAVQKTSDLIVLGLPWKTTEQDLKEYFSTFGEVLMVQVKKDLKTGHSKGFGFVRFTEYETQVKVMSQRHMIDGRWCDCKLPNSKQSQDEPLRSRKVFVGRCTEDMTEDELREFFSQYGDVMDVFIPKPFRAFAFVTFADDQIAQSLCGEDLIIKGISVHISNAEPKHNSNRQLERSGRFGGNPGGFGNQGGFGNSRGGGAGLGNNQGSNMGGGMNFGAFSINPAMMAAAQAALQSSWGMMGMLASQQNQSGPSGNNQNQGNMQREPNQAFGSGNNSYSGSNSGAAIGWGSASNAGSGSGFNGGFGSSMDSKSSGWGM

This experiment has as its target TDP-43 (Homo sapiens, UniProt Q13148 1-414). Description: RNA Bind-n-Seq with designed 260-mer pool; 25 mM Tris-HCl, 150 mM KCl, 3 mM MgCl2, BSA (printed 500 mg/mL), 20 units/mL SUPERase IN; pH not stated; 500 nM RNA pool, 1 h, 4 C; TDP-43 5, 50, 500 nM; high values mean tight binding. Conditions: protein: recombinant; tags: SBP (GST cleaved off with PreScission; pGEX-GST-SBP). The gist of the method:
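The incubation lasted 1 h at 4 °C and used 500 nM of an in vitro-transcribed 260-nt 3′ UTR oligo pool with recombinant SBP-tagged TDP-43 at 5, 50 or 500 nM immobilized on streptavidin beads. It took place in 25 mM Tris-HCl, 150 mM KCl, 3 mM MgCl2, BSA and SUPERase IN. Bound RNA was washed, eluted with biotin, converted to cDNA, PCR-amplified and sequenced to give R, each oligo's normalized abundance in the bound sample divided by that in input. Two independent protein batches provided the duplicates.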
For B1, the binding signal is 0.515 R (bound/input frequency ratio).

Consider B2, for which the binding signal is 0.442 R (bound/input frequency ratio).

For B3, the binding signal was 0.247 R (bound/input frequency ratio).

As to B4, the binding signal is 1.01 R (bound/input frequency ratio).

Regarding B5, the binding signal was 0.362 R (bound/input frequency ratio).

As for B6, the binding signal is 0.514 R (bound/input frequency ratio).

Regarding B7, the binding signal was 2.37 R (bound/input frequency ratio).

As for B8, the binding signal is 1 R (bound/input frequency ratio).

For B9, the binding signal was 0.116 R (bound/input frequency ratio).

On to B10, for which the binding signal was 2.54 R (bound/input frequency ratio).

Turning to B11, the binding signal was 0.691 R (bound/input frequency ratio).

As to B12, the binding signal is 0.0736 R (bound/input frequency ratio).

As to B13, the binding signal was 9.43 R (bound/input frequency ratio).

Turning to B14, the binding signal was 7.2 R (bound/input frequency ratio).

B15: the binding signal is 5.95 R (bound/input frequency ratio).

B16: the binding signal is 8.05 R (bound/input frequency ratio).

(Values after article PMC12864922, “TDP-43 directly inhibits mRNA accumulation in neurites through modulation of mRNA stability”.)
